The campaign covered roughly 5,500 compounds. About 2,000 (36%) were called active. Not shown: some 18% with an inconclusive outcome. Cut-off read from the data, not from the text of the source: active = normalized growth mostly below about 0.91 (no sharp cut-off); inconclusive = no clear call, values can overlap the other calls; inactive = mostly above about 0.92. Some of the results follow.
Assay: chemical genetic growth profiling, strain panel (AID 1159580);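 note: tested at 20 µM; growth read once vehicle control cultures reached saturation at 30 °C; 1 = growth at the plate median or of vehicle wells; lower values mean less growth of the strain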
Settings: growth OD
[1] = S. cerevisiae deletion strains, locus YDR150W, strain NUM1, hits give low values
[2] = S. cerevisiae deletion strains, locus YMR263W, strain SAP30, hits give low values
[3] = S. cerevisiae deletion strains, locus YMR307W, strain GAS1, hits give low values
[4] = S. cerevisiae deletion strains, locus YPL055C, strain LGE1, hits give low values
[5] = S. cerevisiae deletion strains, locus YPL241C, strain CIN2, hits give low values

Measured: normalized growth

CCCc1c(OCCCCc2nn[nH]n2)ccc(C(C)=O)c1O
inactive: S. cerevisiae deletion strains, locus YAL013W, strain DEP1, hits give low values 1.01 | S. cerevisiae deletion strains, locus YBR021W, strain FUR4, hits give low values 1.03 | S. cerevisiae deletion strains, locus YBR229C, strain ROT2, hits give low values 1.01 | S. cerevisiae deletion strains, locus YCL029C, strain bik1, hits give low values 0.997 | S. cerevisiae deletion strains, locus YDL035C, strain GPR1, hits give low values 1.02 | S. cerevisiae deletion strains, locus YDL074C, strain BRE1, hits give low values 1.06 | S. cerevisiae deletion strains, locus YDL101C, strain DUN1, hits give low values 1.02 | S. cerevisiae deletion strains, locus YDL134C, strain PPH21, hits give low values 1.01 | S. cerevisiae deletion strains, locus YDL185W, strain tfp1, hits give low values 0.968 | S. cerevisiae deletion strains, locus YDL192W, strain arf1, hits give low values 0.995 | S. cerevisiae deletion strains, locus YDR101C, strain arx1, hits give low values 0.991 | [1] 1.01 | S. cerevisiae deletion strains, locus YDR162C, strain NBP2, hits give low values 1.01 | S. cerevisiae deletion strains, locus YDR318W, strain mcm21, hits give low values 0.993 | S. cerevisiae deletion strains, locus YDR388W, hits give low values 0.993 | S. cerevisiae deletion strains, locus YDR502C, strain sam2, hits give low values 1.01 | S. cerevisiae deletion strains, locus YEL061C, strain CIN8, hits give low values 1.01 | S. cerevisiae deletion strains, locus YER110C, hits give low values 0.977 | S. cerevisiae deletion strains, locus YER155C, strain BEM2, hits give low values 1.01 | S. cerevisiae deletion strains, locus YER167W, strain BCK2, hits give low values 1.01 | S. cerevisiae deletion strains, locus YGL078C, strain dbp3, hits give low values 0.996 | S. cerevisiae deletion strains, locus YGL086W, strain mad1, hits give low values 1 | S. cerevisiae deletion strains, locus YGL248W, strain PDE1, hits give low values 1.01 | S. cerevisiae deletion strains, locus YGR078C, strain PAC10, hits give low values 1.01 | S. cerevisiae deletion strains, locus YGR135W, strain pre9, hits give low values 1 | S. cerevisiae deletion strains, locus YGR229C, strain SMI1, hits give low values 1.03 | S. cerevisiae deletion strains, locus YGR252W, strain gcn5, hits give low values 0.934 | S. cerevisiae deletion strains, locus YHR030C, strain SLT2, hits give low values 1.01 | S. cerevisiae deletion strains, locus YHR079C, strain IRE1 (second series), hits give low values 0.992 | S. cerevisiae deletion strains, locus YHR094C, strain hxt1, hits give low values 0.992 | S. cerevisiae deletion strains, locus YHR129C, strain ARP1, hits give low values 1.01 | S. cerevisiae deletion strains, locus YHR200W, strain rpn10, hits give low values 0.987 | S. cerevisiae deletion strains, locus YIL066C, strain RNR3, hits give low values 1.02 | S. cerevisiae deletion strains, locus YIL073C, strain SPO22, hits give low values 1.03 | S. cerevisiae deletion strains, locus YIL125W, strain kgd1, hits give low values 1 | S. cerevisiae deletion strains, locus YIR030C, strain dcg1, hits give low values 0.995 | S. cerevisiae deletion strains, locus YJL095W, strain BCK1, hits give low values 1.02 | S. cerevisiae deletion strains, locus YJL134W, strain LCB3, hits give low values 1.01 | S. cerevisiae deletion strains, locus YJL168C, strain set2, hits give low values 0.993 | S. cerevisiae deletion strains, locus YJL187C, strain SWE1 (second series), hits give low values 1.01 | S. cerevisiae deletion strains, locus YJR043C, strain POL32, hits give low values 0.984 | S. cerevisiae deletion strains, locus YJR075W, strain HOC1, hits give low values 1.02 | S. cerevisiae deletion strains, locus YKL009W, strain mrt4, hits give low values 1.02 | S. cerevisiae deletion strains, locus YKL068W, hits give low values 0.999 | S. cerevisiae deletion strains, locus YKL085W, strain MDH1 (second series), hits give low values 0.999 | S. cerevisiae deletion strains, locus YKL085W, strain MDH1, hits give low values 0.999 | S. cerevisiae deletion strains, locus YKL190W, strain CNB1, hits give low values 1.01 | S. cerevisiae deletion strains, locus YKR001C, strain vps1, hits give low values 0.957 | S. cerevisiae deletion strains, locus YLR039C, strain RIC1, hits give low values 1.05 | S. cerevisiae deletion strains, locus YLR058C, strain SHM2, hits give low values 1.01 | S. cerevisiae deletion strains, locus YLR102C, strain apc9, hits give low values 0.997 | S. cerevisiae deletion strains, locus YLR262C, strain YPT6, hits give low values 1.08 | S. cerevisiae deletion strains, locus YLR268W, strain sec22, hits give low values 0.994 | S. cerevisiae deletion strains, locus YLR330W, strain CHS5, hits give low values 1.01 | S. cerevisiae deletion strains, locus YLR342W, strain FKS1 (second series), hits give low values 0.975 | S. cerevisiae deletion strains, locus YLR371W, strain rom2, hits give low values 0.989 | S. cerevisiae deletion strains, locus YLR418C, strain cdc73, hits give low values 0.984 | S. cerevisiae deletion strains, locus YML016C, strain PPZ1, hits give low values 1.01 | S. cerevisiae deletion strains, locus YML032C, strain rad52, hits give low values 0.995 | S. cerevisiae deletion strains, locus YML124C, strain tub3, hits give low values 0.996 | S. cerevisiae deletion strains, locus YMR078C, strain ctf18, hits give low values 0.994 | S. cerevisiae deletion strains, locus YMR223W, strain ubp8, hits give low values 0.991 | [2] 1.01 | [3] 1.01 | S. cerevisiae deletion strains, locus YNL067W, strain RPL9B, hits give low values 1.01 | S. cerevisiae deletion strains, locus YNL128W, strain TEP1, hits give low values 1.01 | S. cerevisiae deletion strains, locus YNL153C, strain GIM3, hits give low values 1.01 | S. cerevisiae deletion strains, locus YNL233W, strain BNI4, hits give low values 1.01 | S. cerevisiae deletion strains, locus YNL250W, strain rad50, hits give low values 0.996 | S. cerevisiae deletion strains, locus YNL271C, strain bni1, hits give low values 0.997 | S. cerevisiae deletion strains, locus YNL298W, strain CLA4, hits give low values 0.997 | S. cerevisiae deletion strains, locus YNL307C, strain MCK1, hits give low values 0.993 | S. cerevisiae deletion strains, locus YNL322C, strain KRE1, hits give low values 1.01 | S. cerevisiae deletion strains, locus YNR052C, strain pop2, hits give low values 0.981 | S. cerevisiae deletion strains, locus YOL006C, strain TOP1, hits give low values 1.09 | S. cerevisiae deletion strains, locus YOL012C, strain htz1 1.54 | S. cerevisiae deletion strains, locus YOL147C, strain pex11, hits give low values 0.989 | S. cerevisiae deletion strains, locus YOR061W, strain CKA2, hits give low values 1.01 | S. cerevisiae deletion strains, locus YOR069W, strain VPS5, hits give low values 1 | S. cerevisiae deletion strains, locus YOR136W, strain idh2, hits give low values 0.986 | S. cerevisiae deletion strains, locus YOR144C, strain elg1, hits give low values 0.994 | S. cerevisiae deletion strains, locus YOR184W, strain ser1, hits give low values 0.992 | S. cerevisiae deletion strains, locus YOR316C, strain cot1, hits give low values 1 | [4] 1.03 | [5] 1 | S. cerevisiae deletion strains, locus YPR119W, strain clb2, hits give low values 0.992 | S. cerevisiae deletion strains, locus YPR141C, strain kar3, hits give low values 1.01 | S. cerevisiae deletion strains, locus YPR163C, strain tif3, hits give low values 0.986 | S. cerevisiae deletion strains, locus YPR167C, strain met16, hits give low values 0.992 | S. cerevisiae deletion strains, strain wtn01, hits give low values 0.993 | S. cerevisiae strains, strain wild type, hits give low values 1.01

CCC1(O)CC2CN(CCc3c([nH]c4ccccc34)[C@@](C(=O)OC)(c3cc4c(cc3OC)N(C)C3[C@]45CCN4CC=C[C@@](CC)([C@@H](OC(C)=O)[C@]3(O)C(=O)OC)[C@H]45)C2)C1 (some centres undefined)
inactive: S. cerevisiae deletion strains, locus YAL040C, strain CLN3, hits give low values 1 | S. cerevisiae deletion strains, locus YCL061C, strain MRC1 (second series), hits give low values 1 | [1] 1.01 | S. cerevisiae deletion strains, locus YDR363W, strain ESC2, hits give low values 0.993 | S. cerevisiae deletion strains, locus YER002W, strain NOP16, hits give low values 1.06 | [2] 0.996 | [3] 0.985 | S. cerevisiae deletion strains, locus YNL175C, strain NOP13, hits give low values 1.02 | S. cerevisiae deletion strains, locus YNL197C, strain WHI3, hits give low values 1.03 | S. cerevisiae deletion strains, locus YNL224C, strain SQS1, hits give low values 1.04 | S. cerevisiae deletion strains, locus YOR083W, strain WHI5 (second series), hits give low values 1.07 | [4] 1.01 | [5] 0.994
